For orientation: AC50 means the concentration giving half of the maximal activity seen.

The source made the active and inactive calls. Rule for the calls: active = hit-call score of the fitted dose curve at least 0.9, where 1 is the maximum; inactive = score below 0.9.

Among the data in PubChem BioAssay (EPA / NIEHS) are outcome and AC50 values, retold here.

Read-out in assay [1]: TIMP metallopeptidase inhibitor 1 (TIMP1), TIMP1 (gene 7076)
As to the kind of experiment: BSK_hDFCGF_TIMP1: BioMAP Diversity Plus: hDFCGF Assay for TIMP metallopeptidase inhibitor 1 (TIMP1) Biomarker Activity (AID 2283062). Conditions: primary human foreskin fibroblasts; actives raise or lower the signal. The essentials: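 Bidirectional curve fitting against DMSO baseline yielded this endpoint, based on ELISA detection of TIMP-1 in primary human foreskin fibroblasts exposed to compound for 24 h.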

Read-out in assay [2]: Monokine induced gamma interferon (MIG), CXCL9 (gene 4283)
The experiment in a line: BSK_hDFCGF_MIG: BioMAP Diversity Plus: hDFCGF Assay for Monokine induced gamma interferon (MIG) Biomarker Activity (AID 2283063). Conditions: primary human foreskin fibroblasts; actives raise or lower the signal. The method in brief:
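Endpoint derived by bidirectional fitting relative to DMSO; MIG quantified via ELISA in primary human foreskin fibroblasts harvested 24 h after dosing.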

Read-out in assay [3]: Matrix Metallopeptidase 1 (MMP1), MMP1 (gene 4312)
The experiment in a line: BSK_hDFCGF_MMP1: BioMAP Diversity Plus: hDFCGF Assay for Matrix Metallopeptidase 1 (MMP1) Biomarker Activity (AID 2283064). Conditions: primary human foreskin fibroblasts; actives raise or lower the signal. The method in brief: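 MMP1 levels quantified by ELISA 24 h after dosing human dermal fibroblast cultures, with parallel SRB total-protein staining for overt cytotoxicity. Data fitted in both directions against DMSO baseline.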

Read-out in assay [4]: Vascular cell adhesion molecule 1 (VCAM1), VCAM1 (gene 7412)
The experiment in a line: BSK_hDFCGF_VCAM1: BioMAP Diversity Plus: hDFCGF Assay for Vascular cell adhesion molecule 1 (VCAM1) Biomarker Activity (AID 2283065).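 For AC50: VCAM-1 protein level quantified by ELISA after 24 h chemical exposure.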 Conditions: primary human foreskin fibroblasts; actives raise or lower the signal. The method in brief:
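Measured after 24 h chemical treatment of primary human skin fibroblasts, VCAM-1 was detected by ELISA and concentration-response analysed in both directions versus DMSO vehicle.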

Read-out in assay [5]: Plasminogen activator inhibitor-1 (PAI1), SERPINE1 (gene 5054)
As to the kind of experiment: BSK_hDFCGF_PAI1: BioMAP Diversity Plus: hDFCGF Assay for Plasminogen activator inhibitor-1 (PAI1) Biomarker Activity (AID 2283066). Conditions: primary human foreskin fibroblasts; actives raise or lower the signal. The essentials: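 Human skin fibroblast cultures receive chemical for 24 h before PAI-1 is measured by ELISA; signal changes are fitted bidirectionally against DMSO-treated wells.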

Read-out in assay [6]: Intercellular Adhesion Molecule 1 (ICAM1), ICAM1 (gene 3383)
The experiment in a line: BSK_KF3CT_ICAM1: BioMAP Diversity Plus: KF3CT Assay for Intercellular Adhesion Molecule 1 (ICAM1) Biomarker Activity (AID 2283067). Conditions: primary human keratinocytes with fibroblasts; actives raise or lower the signal. The method in brief: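 Bidirectional curve fitting against a DMSO baseline was applied to ICAM-1 ELISA signal from primary human skin co-cultures harvested 24 h after treatment, with SRB staining of parallel wells for overt cytotoxicity.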

Read-out in assay [7]: Interferon-gamma inducible Protein 10 (IP10), CXCL10 (gene 3627)
The experiment in a line: BSK_KF3CT_IP10: BioMAP Diversity Plus: KF3CT Assay for Interferon-gamma inducible Protein 10 (IP10) Biomarker Activity (AID 2283068). Conditions: primary human keratinocytes with fibroblasts; actives raise or lower the signal. The method in brief:
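Signal is secreted/surface IP-10 by ELISA in a human primary skin co-culture of keratinocytes and foreskin fibroblasts, taken 24 h post-dosing; DMSO served as negative control.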

Assay [8] in a line: BSK_KF3CT_SRB: Viability Assessment in the BioMAP Diversity Plus: KF3CT Assay (AID 2283069).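 Note: total protein by sulforhodamine B staining as a cytotoxicity measure; read 24 h after compound addition.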 Conditions: primary human keratinocytes with fibroblasts. The essentials:
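Cytotoxicity was gauged by SRB staining (0.1% SRB, 10% TCA fixation, 560 nm) of parallel cultures at 24 h. The cells were primary human skin keratinocytes co-cultured with fibroblasts, and activity was fitted in both directions against DMSO.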

Read-out in assay [9]: Interleukin-1 alpha (IL1a), IL1A (gene 3552)
As to the kind of experiment: BSK_KF3CT_IL1a: BioMAP Diversity Plus: KF3CT Assay for Interleukin-1 alpha (IL1a) Biomarker Activity (AID 2283070). Conditions: primary human keratinocytes with fibroblasts; actives raise or lower the signal. The method in brief: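 IL-1a was detected by ELISA 24 h after chemical treatment of a co-culture of human skin keratinocytes and foreskin fibroblasts. Gain or loss of signal was fitted against the DMSO baseline.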

Read-out in assay [10]: TIMP metallopeptidase inhibitor 2 (TIMP2), TIMP2 (gene 7077)
The experiment in a line: BSK_KF3CT_TIMP2: BioMAP Diversity Plus: KF3CT Assay for TIMP metallopeptidase inhibitor 2 (TIMP2) Biomarker Activity (AID 2283071). Conditions: primary human keratinocytes with fibroblasts; actives raise or lower the signal. The method in brief: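 Measurements come from ELISA detection of TIMP-2 at 24 hours in a dosed human keratinocyte and foreskin fibroblast co-culture. DMSO serves as negative control and baseline.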

Read-out in assay [11]: Transforming growth factor beta 1 (TGFb1), TGFB1 (gene 7040)
The experiment in a line: BSK_KF3CT_TGFb1: BioMAP Diversity Plus: KF3CT Assay for Transforming growth factor beta 1 (TGFb1) Biomarker Activity (AID 2283072). Conditions: primary human keratinocytes with fibroblasts; actives raise or lower the signal. The method in brief:
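TGF-b1 ELISA on a 24 h dosed co-culture of human keratinocytes and foreskin fibroblasts; cytotoxicity tracked in parallel cultures by SRB staining.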

Read-out in assay [12]: C-C motif chemokine 2 (Homo sapiens) (UniProt P13500)
As to the kind of experiment: BSK_KF3CT_MCP1: BioMAP Diversity Plus: KF3CT Assay for Monocyte Chemoattractant Protein 1 (MCP1/CCL2) Biomarker Activity (AID 2283073). Conditions: primary human keratinocytes with fibroblasts; actives raise or lower the signal. The method in brief:
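Biomarker MCP-1 is measured by ELISA in primary human keratinocytes co-cultured with foreskin fibroblasts, 24 h after chemical treatment; DMSO serves as the negative control and activity baseline.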

Read-out in assay [13]: Matrix Metallopeptidase 9 (MMP9), MMP9 (gene 4318)
The experiment in a line: BSK_KF3CT_MMP9: BioMAP Diversity Plus: KF3CT Assay for Matrix Metallopeptidase 9 (MMP9) Biomarker Activity (AID 2283074).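 For AC50: MMP9 protein level quantified by ELISA in the co-culture.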 Conditions: primary human keratinocytes with fibroblasts; actives raise or lower the signal. The essentials: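 MMP-9 quantified by ELISA after 24 h chemical treatment of primary human skin keratinocyte/fibroblast co-cultures; gain or loss fitted against DMSO, with parallel SRB staining (0.1% SRB, 560 nm) for overt cytotoxicity.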

Read-out in a further assay: CD40, CD40 (gene 958)
As to the kind of experiment: BSK_LPS_CD40: BioMAP Diversity Plus: LPS Assay for CD40 Biomarker Activity (AID 2283076). Conditions: primary human HUVEC with PBMC; actives raise or lower the signal. The essentials: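 Using a multiplexed primary human co-culture (umbilical vein endothelium plus PBMC), CD40 was read by ELISA 24 h after dosing, with cytotoxicity tracked by sulforhodamine B staining of parallel cultures and activity fitted bidirectionally versus DMSO.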

Read-out in assay [14]: E-selectin (Homo sapiens) (UniProt P16581)
The experiment in a line: BSK_LPS_Eselectin: BioMAP Diversity Plus: LPS Assay for Eselectin Biomarker Activity (AID 2283077). Conditions: primary human HUVEC with PBMC; actives raise or lower the signal. The essentials:
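Dose chemical onto LPS-driven HUVEC/PBMC co-culture; after 24 h, run ELISA for E-selectin; fit up- and down-going responses relative to DMSO control.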

Read-out in assay [15]: Interleukin-8 (IL8), CXCL8 (gene 3576)
The experiment in a line: BSK_LPS_IL8: BioMAP Diversity Plus: LPS Assay for Interleukin-8 (IL8) Biomarker Activity (AID 2283078). Conditions: primary human HUVEC with PBMC; actives raise or lower the signal. The essentials: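 In this LPS system, chemical-treated human umbilical vein endothelium/PBMC co-cultures were harvested at 24 h for IL-8 ELISA.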

A short description of assay [16]: BSK_LPS_SRB: Viability Assessment in the BioMAP Diversity Plus: LPS Assay (AID 2283079).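 Note: total protein by sulforhodamine B absorbance as a cytotoxicity measure; measured one day after compound addition; fitted in both directions against DMSO so loss or gain of signal counts.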 Conditions: primary human HUVEC with PBMC. The essentials: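 Cytotoxicity endpoint in human endothelial–PBMC co-culture: 24 h exposure, then SRB (0.1%) staining, 560 nm read.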
Read-out in assay [17]: Interleukin-1 alpha (IL1a), IL1A (gene 3552)
The experiment in a line: BSK_LPS_IL1a: BioMAP Diversity Plus: LPS Assay for Interleukin-1 alpha (IL1a) Biomarker Activity (AID 2283080). Conditions: primary human HUVEC with PBMC; actives raise or lower the signal. The essentials:
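Primary human HUVEC and PBMC co-culture stimulated with LPS is dosed and harvested at 24 h. Both increases and decreases in ELISA-measured IL-1a are scored relative to DMSO.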

Read-out in assay [18]: Monocyte Chemoattractant Protein-1 (MCP1), CCL2 (gene 6347)
The experiment in a line: BSK_LPS_MCP1: BioMAP Diversity Plus: LPS Assay for Monocyte Chemoattractant Protein-1 (MCP1) Biomarker Activity (AID 2283081).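 For AC50: secreted MCP-1 protein quantified by ELISA in culture supernatant.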 Conditions: primary human HUVEC with PBMC; actives raise or lower the signal. The method in brief: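 Values derive from bidirectional fitting against DMSO of ELISA-measured MCP-1 in a human primary endothelial and mononuclear cell co-culture, 24 h after chemical addition under LPS activation.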

Read-out in assay [19]: urokinase plasminogen activator (uPA), PLAU (gene 5328)
The experiment in a line: BSK_KF3CT_uPA: BioMAP Diversity Plus: KF3CT Assay for urokinase plasminogen activator (uPA) Biomarker Activity (AID 2283075). Conditions: primary human keratinocytes with fibroblasts; actives raise or lower the signal. The method in brief: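 ELISA read-out of uPA 24 h after dosing human skin keratinocytes co-cultured with foreskin fibroblasts. Signal change fitted both ways relative to DMSO; sulforhodamine B on parallel cultures marks overt cytotoxicity.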

Sequence of E-selectin (Homo sapiens) (P16581 whole entry, looked up): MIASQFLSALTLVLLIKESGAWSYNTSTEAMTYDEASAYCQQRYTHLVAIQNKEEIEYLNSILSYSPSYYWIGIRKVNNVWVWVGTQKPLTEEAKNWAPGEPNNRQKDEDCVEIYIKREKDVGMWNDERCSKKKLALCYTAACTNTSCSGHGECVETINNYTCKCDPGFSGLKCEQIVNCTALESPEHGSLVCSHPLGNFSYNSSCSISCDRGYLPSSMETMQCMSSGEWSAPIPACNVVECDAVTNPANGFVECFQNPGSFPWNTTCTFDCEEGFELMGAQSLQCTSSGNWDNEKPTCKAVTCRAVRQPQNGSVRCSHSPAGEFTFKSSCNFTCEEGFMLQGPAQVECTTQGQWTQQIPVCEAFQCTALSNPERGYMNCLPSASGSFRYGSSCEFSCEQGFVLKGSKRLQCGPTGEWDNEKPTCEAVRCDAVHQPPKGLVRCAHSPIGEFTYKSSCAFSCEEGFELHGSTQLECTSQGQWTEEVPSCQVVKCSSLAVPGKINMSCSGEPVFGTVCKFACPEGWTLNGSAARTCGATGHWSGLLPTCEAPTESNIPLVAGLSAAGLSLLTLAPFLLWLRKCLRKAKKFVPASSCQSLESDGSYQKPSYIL

Turning to `COC(=O)CC(=O)OC`, the result in [1], in [2], in assay [3], in assay [4], in assay [5] and in [6] was inactive. Moreover, the result in assay [7], in assay [8], in assay [9], in [10], in assay [11] and in [12] was inactive. Moreover, the outcome is “inactive” in assay [13]; “inactive” with CD40, CD40 (gene 958); “inactive” in assay [14]; “inactive” in [15]; “inactive” in assay [16]; “inactive” in assay [17]. The result in assay [18] was inactive.

Take `CCOC(=O)CC(CC(=O)OCC)(OC(C)=O)C(=O)OCC`: the outcome in assay [1], in assay [2], in [3], in [4], in [5] and in assay [6] was inactive. The outcome in [7], in assay [8], in [9], in [10], in [11] and in [12] was inactive. The outcome is “inactive” in [13]; “inactive” with CD40, CD40 (gene 958); “inactive” in [14]; “inactive” in [15]; “inactive” in assay [16]; “inactive” in assay [17]. Further, in [18], the result was inactive.

On to `Nc1ccc(Nc2ccccc2)cc1`, for which the result in [1], in [2], in assay [3], in assay [5], in assay [6] and in assay [7] was inactive. The result in [8], in assay [9], in assay [10], in assay [11], in assay [12] and in assay [16] was inactive. Besides, the AC50 was 5.54 µM (active) in assay [4]; 3.97 µM (active) in assay [13]; 3.97 µM (active) with CD40, CD40 (gene 958); 12.9 µM (active) in assay [14]; 11.2 µM (active) in assay [15]; 8.02 µM (active) in assay [18].

Consider `CCC(C)(C)C(=O)O[C@H]1C[C@@H](C)C=C2C=C[C@H](C)[C@H](CC[C@@H]3C[C@@H](O)CC(=O)O3)[C@H]21`, for which the AC50 is 34.2 µM (active) in assay [1]; 33.9 µM (active) in assay [4]; 23.4 µM (active) in assay [5]; 31.2 µM (active) in [6]; 34.3 µM (active) in assay [7]; 34.8 µM (active) in assay [8]. Also, the half-maximal activity concentration (AC50) was 34.9 µM (active) in [9]; 30.8 µM (active) in assay [10]; 31.4 µM (active) in assay [11]; 36.9 µM (active) in assay [12]; 31.6 µM (active) in assay [13]; 31.2 µM (active) in assay [19]. Further, the half-maximal activity concentration (AC50) with CD40, CD40 (gene 958) was 6.52 µM (active); in assay [14], 0.168 µM (active); in assay [16], 4.75 µM (active); in assay [17] it was 1.28 µM (active); in [18], 30.5 µM (active). In addition, the outcome in [2] and in assay [15] was inactive.

In the case of `CC(C)=CCCC(C)=CC=O`, the outcome in assay [1], in assay [2], in assay [3], in assay [4], in assay [5] and in [6] was inactive. Further, the result in assay [7], in assay [8], in assay [9], in [10], in assay [11] and in [12] was inactive. The outcome in assay [13] was “inactive”; with CD40, CD40 (gene 958) it was “inactive”; in assay [14], “inactive”; in [15] it was “inactive”; in assay [16], “inactive”; in [17], “inactive”. In addition, the outcome in assay [18] was inactive.
